# Screens: PubChem BioAssay, The Scripps Research Institute Molecular Screening Center
# An excerpt weighted towards active compounds, which were near 4.1% of everything screened.
# ssDAF-12 act: S. stercoralis DAF-12 nuclear receptor activators, primary screen, cell-based, luminescence, HEK293, GRIP1 co-expression, lit1-tk-luc; Nuclear hormone receptor DAF-12 (Strongyloides stercoralis); HEK293 ssDAF-12/GRIP1 lit1-tk-luc reporter; % of 3 µM dafachronic acid response; activation, % at 6.8 µM; hit rate 1% among 370,000;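 active = activation above the mean over all tested compounds plus 3 SD, cut at about 0.9% in these data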;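 also: 0% = DMSO-only wells and 100% = 3 µM delta7-dafachronic acid wells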
# hgDAF12 agonist: H. glycines DAF-12 receptor agonists, primary screen, cell-based, luminescence, HEK293, GAL4 fusion, UAS-luciferase; Nuclear hormone receptor DAF-12 (Heterodera glycines), GAL4 fusion; HEK293 GAL4-hgDAF12 UAS-luciferase reporter, agonist luminescence; normalized to butyrate control; activation, % at 6.8 µM; hit rate 1.8% among 370,000; AID 687014, 2013;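 active = activation above a cutoff set at the mean of all screened compounds plus 3 SD, cut at about 10% in these data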;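 also: 0% = DMSO wells and 100% = sodium butyrate wells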
# DAX1 inh-1: DAX1 (NR0B1) inhibitors on StAR promoter, primary screen, cell-based, luminescence, SF-1 (NR5A1), full-length DAX-1; inhibition, % at 6.8 µM; hit rate 1.1% among 370,000; HEK293T StAR-luciferase reporter, SF-1/DAX-1 repression relief;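 active = inhibition above the mean over all tested compounds plus 3 SD, cut at about 3.6% in these data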;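 also: 0% = DAX-1 cells with DMSO and 100% = cells lacking DAX-1 with DMSO; higher inhibition means more luminescence from relief of DAX-1 repression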
# DAX1 inh-2: DAX1 (NR0B1) inhibitors, primary screen, cell-based, HEK293, Gal4-DAX1, luciferase luminescence; HEK293 Gal4-DAX1 luciferase reporter; Nuclear receptor subfamily 0 group B member 1 (Homo sapiens), P51843; inhibition, % at 6.75 µM; hit rate 0.99% among 340,000; AID 504766, 2011;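 active = inhibition above the mean over all tested compounds plus 3 SD, cut at about 4.2% in these data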;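 also: 0% = DAX1-transfected cells with DMSO and 100% = empty-vector control cells with DMSO; inhibition shows as a rise in luminescence from relieved DAX1 repression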
# Target sequence (P51843 207-470 limits assumed): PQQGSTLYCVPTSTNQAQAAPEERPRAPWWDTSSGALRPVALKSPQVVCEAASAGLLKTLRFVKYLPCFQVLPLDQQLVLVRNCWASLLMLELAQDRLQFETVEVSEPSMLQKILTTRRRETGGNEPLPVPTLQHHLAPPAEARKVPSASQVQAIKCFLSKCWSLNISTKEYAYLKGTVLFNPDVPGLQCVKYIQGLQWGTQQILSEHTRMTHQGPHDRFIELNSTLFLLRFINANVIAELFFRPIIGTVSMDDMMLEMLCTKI
# hcDAF-12 act: H. contortus DAF-12 nuclear receptor activators, primary screen, cell-based, luminescence, HEK293, lit1-tk-luc reporter | HEK293 hcDAF-12 lit1-tk-luc reporter; 0% DMSO, 100% Δ7-dafachronic acid | hit rate 1.4% among 370,000 | activation, % at 6.8 µM;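 active = activation above the mean of all tested compounds plus 3 SD, cut at about 5.5% in these data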;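 also: 100% = response to 3 µM Δ7-dafachronic acid high control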
# * marks the source's active call; other numbers are inactive results; . = no result given.
SMILES,ssDAF-12 act,hgDAF12 agonist,DAX1 inh-1,DAX1 inh-2,hcDAF-12 act
O=C(N/N=C/c1ccc([N+](=O)[O-])o1)C(O)c1ccccc1 (stereo not given),-1.6,-5.2,-1.1,-3.7,-3.4
COc1ccc(C2CC(=O)C(c3ccc4ccccc4c3)=CN2Cc2ccccc2)cc1 (stereo not given),-0.6,3.5,-0.9,.,-0.6
COc1ccc(C(=O)Nc2ccc3ccccc3n2)cc1OC,0.1,10.0,1.4,4.8*,1.9
Cc1ccc(OC(=O)N(C)C[C@H]2OCc3cn(nn3)CCCC(=O)N([C@@H](C)CO)C[C@@H]2C)cc1,-0.2,6.4,-0.6,.,0.6
Clc1ccc(C=Cc2ccccn2)cc1,0.6,13.0*,3.3,2.8,5.5
O=C(O)c1ccc2c3c(cccc13)C(=O)N(c1cccc3ccccc13)C2=O,-0.7,0.8,0.3,4.5*,2.6
Fc1ccc2nc(N3CCOCC3)sc2c1,-1.0,11.7*,1.0,0.5,1.1
Cc1cccnc1NC(=S)NC(=O)/C=C/c1ccccc1,-1.2,12.3*,0.8,2.0,1.1
CCC(=O)Nc1ccc(NC(=O)c2ccccn2)cn1,-0.3,12.0*,2.0,-0.7,3.9
O=C(COc1cccnc1[N+](=O)[O-])c1c[nH]c2ccccc12,-0.6,1.9,-0.2,-0.9,5.9*
O=C(N/N=C/c1cccnc1)c1ccccc1OCc1cccc(Br)c1,-1.6,-0.5,-0.7,-0.6,-0.3
COc1ccc(-c2nc(SC)n(C(=O)c3ccco3)n2)cc1,-0.8,5.7,1.3,4.2*,2.7
COCCCN1C(=O)[C@H](CC(=O)NCC2CCCCC2)[C@]2(C(=O)OC)CCCCC=C12,-1.3,-1.7,-0.3,.,-1.0
COc1cccc2c1C(=O)c1c(O)c3c(c(O)c1C2=O)CC(O)(C(C)=O)CC3OC1CC(N(C)C)C(O)C(C)O1 (stereo not given),-2.8,-11.2,-9.6,-6.5,-4.5
CN(c1cccnc1)c1ccc(NC(=O)Cc2c[nH]c3ccccc23)cc1Br,1.5*,6.3,0.2,.,6.5*
O=C(Nc1cccc2c1[nH]c(=O)c1ccccc12)C(F)(F)F,-0.7,6.4,4.0*,3.4,-0.9
O=C(Nc1ccc(NC(=O)c2ccccc2F)cc1)c1cccs1,0.1,8.4,4.2*,0.3,0.6
CCCCNC(=O)C[C@H]1C[C@@]2(C(=O)OC)C(=C[C@H](C(C)(C)C)O[C@@H]2C)N(CCC2=CCCCC2)C1=O,-1.0,2.4,-0.5,.,-0.1
Cc1ccc2nc3c(c(N)c2c1)CCN3C,-0.2,6.5,0.5,3.6,6.2*
COC(=O)[C@]12C=CCN1[C@@H](c1ccc(OC)c(OC)c1)c1c(c3ccccc3n1S(=O)(=O)c1ccc(C)cc1)C2,-1.3,0.6,-1.4,.,5.8*
CCCCc1nc2cc(C(=O)NCc3cc(C)n(C)n3)ccc2o1,-1.1,4.1,0.3,0.8,6.2*
Fc1ccc(-c2nc3c4ccccc4ccn3c2CC2CCCCC2)cc1,1.6*,3.9,1.7,.,6.4*
COc1ccccc1CN1CN(S(=O)(=O)c2ccccc2)c2nc3ccccc3nc21,-0.8,3.8,0.7,-0.9,6.1*
COC(=O)C1=C(C)N(CC(C)C)C(=S)NC1c1ccc(Cl)cc1 (stereo not given),-0.9,-0.6,-1.0,.,0.9
N#Cc1c(SCC(=O)Nc2ccccc2)nsc1SCC(=O)Nc1ccccc1,23.3*,3.1,0.5,2.1,1.6
SMILES,ssDAF-12 act,hgDAF12 agonist,DAX1 inh-1,DAX1 inh-2,hcDAF-12 act
Cc1cccc(NC(=O)Cn2nnc3ccccc32)c1,-0.4,9.4,2.7,4.7*,3.0
O=C(O)/C=C/C(=O)Nc1ccc(-n2nccc2C(F)(F)F)cc1,-1.2,2.1,-0.1,4.2*,0.6
Cc1cc[n+](C2=C([O-])c3ccccc3C(=O)/C2=N\S(=O)(=O)c2cccs2)cc1C,0.0,-2.6,-0.8,4.5*,3.0
CCCC(=O)N1CCC(NS(=O)(=O)c2ccc3c(c2)CCN3C(C)=O)CC1,-1.8,-1.3,-0.7,.,-1.6
Cc1cc(C(=O)N2CCc3ccccc3C2)n[nH]1,-0.4,-0.3,0.2,0.9,2.2
COc1ccccc1N1CCN(C(=O)c2cc3cc(F)ccc3[nH]2)CC1,-0.1,1.6,-0.5,-1.5,5.8*
Cc1cc(O)c(C2=Nc3ccccc3SC(c3ccc(Cl)cc3)C2)c(=O)o1 (stereo not given),0.0,5.5,0.1,2.2,6.1*
CCCC1CCC2(CC1)CCC2OC(=S)NCc1cccc(F)c1 (stereo not given),-1.6,1.3,.,.,-1.7
Cc1noc(C)c1CSc1nc2ccccc2[nH]1,-1.3,-0.7,0.4,0.1,-0.5
COc1ccc(C(C#N)=C2C=CC(=NO)C=C2)cc1,1.3*,-0.5,-0.5,-0.9,-2.5
COC(=O)[C@]12C[C@H](CC(=O)NCCc3ccccc3OC)C(=O)N(CCc3ccc(OC)c(OC)c3)C1=C[C@H](C1CCCC1)O[C@@H]2C,-0.3,1.4,-0.8,.,0.9
O=C(CSc1nc2ccccc2o1)NN=C/C=C/c1ccccc1,0.2,6.3,1.9,.,0.5
Cc1nc2c(Cl)c(C)nn2c2c1CCC2,-1.6,0.5,0.0,-0.3,-0.5
CCN1CCN(CCn2c(=S)[nH]c3ccccc3c2=O)CC1,-1.1,0.9,-0.1,0.4,-1.6
C(=N/n1c2ccccc2c2ccccc21)/c1ccco1,-1.0,0.8,0.2,0.9,1.3
CC(=O)Nc1nc(-c2ccc3c(c2)CCO3)cs1,-1.1,11.5*,0.5,-0.1,2.5
Cc1cccc(NC(=O)Cc2ccc(-c3ccccc3)cc2)n1,0.3,1.9,0.6,0.5,-1.5
CCCCOc1ccc(C(=O)NC2CCCCN(C)C2=O)cc1 (stereo not given),-1.0,5.7,-0.9,.,-1.2
O=C(O)c1ccc(S(=O)(=O)c2ccc3c(c2)C(=O)N(NC(=O)c2ccccc2)C3=O)cc1,-0.6,12.0*,1.5,1.0,0.7
CCOC(=O)[C@@]12CCCC=C1N(CCc1ccc(Cl)cc1)C(=O)[C@H]2CC(=O)NCC12CC3CC(CC(C3)C1)C2,-1.2,3.4,-0.6,.,-0.9
CSc1ccc(-c2nnn(Cc3ccc(Br)cc3)n2)cc1,-0.2,1.8,-0.8,1.7,1.1
Cc1cc(OC(C)C(=O)NCC2CCC(C(=O)O)CC2)c2c(C)c(Cc3ccccc3)c(=O)oc2c1 (stereo not given),-0.6,-3.5,0.8,6.6*,-1.1
CC1(C)C2CCC(CN)C1C2 (stereo not given),-1.1,3.7,0.1,5.3*,-1.8
O=C(O)CC(C(=O)O)n1nc(-c2ccccc2)cc1-c1ccccc1 (stereo not given),0.2,5.3,1.4,1.5,5.8*
